A selection: hits, their analogues and other compounds. The true share with any hit is near 4.2%.
DAX1 StAR inh – blocks DAX1 repression of SF-1 activated StAR promoter | 370,000 tested, 1.1% active | HEK293T StAR-luciferase reporter, SF-1/DAX-1 repression relief | inhibition, % at 6.8 µM;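 active means inhibition above the mean over all tested compounds plus 3 SD, cut at about 3.6% in these data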;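 further: higher inhibition means more luminescence from relief of DAX-1 repression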
ssDAF-12 act – activates DAF-12 receptor from parasite S. stercoralis; AID 652126; HEK293 ssDAF-12/GRIP1 lit1-tk-luc reporter, luminescence; % of 3 µM dafachronic acid response; 370,000 tested, 1% active; activation, % at 6.8 µM;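 active means activation above the mean over all tested compounds plus 3 SD, cut at about 0.9% in these data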
hcDAF12 agonist – activators of H. contortus DAF-12 nuclear receptor | HEK293 hcDAF-12 lit1-tk-luc reporter, luminescence; 0% DMSO, 100% Δ7-dafachronic acid | activation, % at 6.8 µM | 370,000 tested, 1.4% active | AID 652067;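 active means activation above the mean of all tested compounds plus 3 SD, cut at about 5.5% in these data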
SMARCA2 act – increases SMARCA2 function in MMTV reporter cells; activation, % at 9.1 µM; AID 652017; MG213 cells, MMTV-luciferase reporter, dexamethasone, overnight; 370,000 tested, 1% active; in the data active means activation above about 7.8%
hgDAF12 agonist – agonists of H. glycines DAF-12 nuclear receptor. HEK293 GAL4-hgDAF12 UAS-luciferase reporter, agonist luminescence; normalized to butyrate control. activation, % at 6.8 µM. 370,000 tested, 1.8% active. AID 687014;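 active means activation above a cutoff set at the mean of all screened compounds plus 3 SD, cut at about 10% in these data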
Each line names hits and unclear results; the compound was inactive in the other large screens; ! = a repeat was not active.

COc1ccc(Nc2nc(-c3cccs3)cs2)c(OC)c1	ssDAF-12 act 1.1
CC(=O)Oc1cc(C)c(Cl)c2c(OC(C)=O)cc(C(C)=O)c(O)c12	none
COc1ccc(N2C(=O)NC(NS(=O)(=O)c3ccccc3)(C(F)(F)F)C2=O)cc1 (stereo not drawn)	none
CCN(CC)c1ccc(NC(=S)NC(=O)c2cccs2)cc1	hgDAF12 agonist 11
COc1ccc(Cn2cc(CN3[C@@H](C)COc4cc(Br)ccc4S3(=O)=O)nn2)cc1	none
N/C(=N\OC(=O)COc1ccc(Br)cc1Cl)c1cccnc1	hgDAF12 agonist 12
Cc1n(CC(=O)c2ccc(F)cc2)c2ccccc2[n+]1C	none
CSc1nsc(N/N=C/c2ccc3c(c2)OCO3)c1C#N	hgDAF12 agonist 12.3
CC(=NN1CCN(Cc2ccccc2Cl)CC1)c1ccc(O)cc1	none
COc1ccc(Cc2nc(-c3cccs3)no2)cc1	hgDAF12 agonist 11
COc1cc(NC(=S)NC(=O)c2cccs2)ccc1NC(=O)C(C)C	none
CCOc1ccccc1NC(=O)C(C)N1C(=O)c2ccccc2S1(=O)=O (stereo not drawn)	DAX1 StAR inh 3.7
O=C(NCC(c1ccco1)N1CCCC1)c1ccccc1Sc1ccc(C(F)(F)F)cc1[N+](=O)[O-] (stereo not drawn)	ssDAF-12 act 1.1
C[C@H](NC(=O)[C@@H]1CCCN1C(=O)[C@@H]1CCCN1C(=O)c1ccc(Cl)cc1)c1ccccc1	none
COC(=O)CSCc1nc2ccccc2[nH]c1=O	hcDAF12 agonist 5.6
CCCC1CCC2(CC1)CCC2OC(=O)Nc1ccccc1C (stereo not drawn)	none (no result: DAX1 StAR inh, SMARCA2 act)
O=C(Cn1cnc2ccccc2c1=O)Nc1nc2ccccc2s1	none
O=C1CSc2ccccc2N1Cc1ccc(F)cc1	ssDAF-12 act 1.4
S=C(Nc1cccnc1)N1CCc2ccccc21	hcDAF12 agonist 6.4
O=[N+]([O-])c1cccc(-c2cnc3ccccc3n2)c1	ssDAF-12 act 1.0
Cc1noc(C)c1C(=O)Nc1sccc1C(N)=O	SMARCA2 act 7.9
O=C(O)Cc1sc(Nc2ccc(F)cc2)nc1-c1cccs1	hgDAF12 agonist 14.6
CC[C@H]1CCCCc2ccccc2[C@@H](C(=O)C[C@@H](O)CC(C)=O)OC1=O	DAX1 StAR inh 4.0
S=c1nc(-c2ccccc2)oc2c1CCCC2	none
CS(=O)(=O)c1nc(-c2ccc(Br)cc2)cs1	none (no result: DAX1 StAR inh, SMARCA2 act)
COc1cc(NC(=S)Nc2ncccc2C)cc(OC)c1OC	none
CC(NCc1ccco1)C(=O)N1CCCN(C)CC1 (stereo not drawn)	none
CC(=O)N1CCc2c1cccc2S(=O)(=O)NC(CC(C)C)C(=O)Nc1ccc(F)cc1Cl (stereo not drawn)	none
COc1ccc(-c2cc(C(=O)OC(C)C(=O)Nc3c(C)n(C)n(-c4ccccc4)c3=O)c3ccccc3n2)cc1 (stereo not drawn)	none
NC1=[N+](Cc2ccccc2)C(Cc2ccccc2)C2C(=C3CCCCC3n3c(=O)n(-c4ccccc4)c(=O)n32)N1 (stereo not drawn)	none
COC(=O)[C@]12C[C@H](CC(=O)NCC34CC5CC(CC(C5)C3)C4)C(=O)N(Cc3ccccc3)C1=C[C@H](C(C)C)O[C@@H]2C1CC1	none
CC1=NC(=O)C(N=Nc2ccccc2)N1c1ccccc1 (stereo not drawn)	none
COC(=O)C(C)N1C(=O)S/C(=C/c2cc(C)n(C(C)C)c2C)C1=O (stereo not drawn)	hgDAF12 agonist 11.5
O=C(CCS(=O)(=O)Cc1ccccc1)Nc1ncc([N+](=O)[O-])s1	DAX1 StAR inh 4.0
Cc1ccccc1N=C1NC(=O)/C(=C/c2cccnc2)S1	ssDAF-12 act 1.9
COC(=O)c1sc(NC(=O)CSc2nnc(Cn3nnc4ccccc43)n2C)nc1C	ssDAF-12 act 1.1
O=C(NNC(=S)Nc1ccccc1)c1ccc2ncccc2c1	none
CC(C)(C)Nc1nc(Cl)nc(Nc2ccccc2)n1	hgDAF12 agonist 10.9
COc1ccc(OC)c(CN2C(=O)CN(S(C)(=O)=O)CC2(C)C(=O)NCc2ccccc2)c1 (stereo not drawn)	none
COc1ccc(/C=N/S(=O)(=O)c2cccs2)cc1	ssDAF-12 act 3.0
COc1cccc(-c2ccc(SCc3ccccn3)nn2)c1	hgDAF12 agonist 11.8
CCN(CC)CCn1c(NC(=O)c2ccc(Cl)cc2)nc2ccccc21	ssDAF-12 act 1.0, hcDAF12 agonist 5.7
CC(C)(C)C(=O)NC(=S)N1CCc2ccccc21	none
Cc1ccc(S(=O)(=O)N2CCN(C(=O)Cn3c(=O)oc4ccccc43)CC2)cc1	ssDAF-12 act 1.0
CC(=O)c1ccccc1OCCOc1ncnc2sccc12	hgDAF12 agonist 11.1
Oc1ccc(/C=N/NC(=S)NC2CC3CCC2C3)cc1 (stereo not drawn)	none
CCOc1ccc2nc(Cl)c(C3CC(c4ccco4)=NN3S(=O)(=O)c3ccccc3)cc2c1 (stereo not drawn)	ssDAF-12 act 1.4
COCC1CCN(C(=O)C2CCC(=O)N(C3CCCC3)C2)CC1 (stereo not drawn)	none
CC(=O)NCCC1CCN(C(=O)C2CCC(=O)N(C3CCCC3)C2)CC1 (stereo not drawn)	ssDAF-12 act 1.6
O=C(NC1CCCC1)C(C1CC1)n1c(C2CC2)nc2ccccc21 (stereo not drawn)	ssDAF-12 act 1.6
CC(C)Oc1cccc(C(=O)N2CCCC2)c1	ssDAF-12 act 1.1
C[N+]1=C(N)NC2=C3CCCCC3n3c(=O)n(-c4ccccc4)c(=O)n3C2C1 (stereo not drawn)	none
CCOC(=O)[C@]12CCCCC/C=C\1N(CCc1ccc(Cl)cc1)C(=O)[C@H]2CC(=O)N1CCSCC1	none
Cn1c(CN2CCN(c3cccc(Cl)c3)CC2)nc2ccccc21	hcDAF12 agonist 5.8
Cc1ccccc1CC(=O)Nc1ccc2c(c1)CCC2	none
CCC(NC(=O)c1cccc2c1C(=O)N(Cc1cccnc1)C2)c1ccccc1 (stereo not drawn)	none
CC(C)(C)c1ccc(OC(=O)N2CCOCC2)cc1	hgDAF12 agonist 10.7
COc1ccc(-c2cc3ncnc(Cl)c3s2)cc1	hgDAF12 agonist 10.9
C=CCN(CC#Cc1ccccc1)CC=C	none
Cc1nn(-c2ccccc2)c(N)c1N=Nc1ccc(Cl)cc1	hgDAF12 agonist 18.1
CCCc1nc([N+](=O)[O-])c(S(=O)(=O)c2ccccc2)n1CC(C)C	hgDAF12 agonist 10.5
C[C@@H]1NC(=O)[C@H]2C[C@@]3(c4ccccc4)c4ccccc4N[C@H]3N2C1=O	none
Cc1ccc2c(c1)C(CS(=O)(=O)NCc1ccc(F)cc1)NC2 (stereo not drawn)	none
CCOc1cc(/C=N/NC(=O)c2ccc(NC(=O)C3CC3)cc2)ccc1O	none
O=C(Nc1ncc([N+](=O)[O-])s1)c1cccs1	DAX1 StAR inh 4.3!
COc1ccc(OCc2cccc(C(=O)O)c2)cc1	hcDAF12 agonist 5.8
Cn1cc([C@]2(O)C(=O)Nc3ccc(F)cc32)c2ccccc21	ssDAF-12 act 1.2

High-throughput results: PubChem, The Scripps Research Institute Molecular Screening Center
